Screening results as filed in PubChem.
D1 antag – antagonists of human D1 dopamine receptor; P21728; HEK293 TREx D1 cells, calcium flux, dopamine EC80; stronger effect = lower value; activity change, negative = inhibition, % at 10 µM; hit rate 3.2% among 360,000; in the data active means activity change below about -30%; further: on the % scale 0 is the no-effect control and ±100 the full control effect
Target sequence (P21728 whole entry, looked up): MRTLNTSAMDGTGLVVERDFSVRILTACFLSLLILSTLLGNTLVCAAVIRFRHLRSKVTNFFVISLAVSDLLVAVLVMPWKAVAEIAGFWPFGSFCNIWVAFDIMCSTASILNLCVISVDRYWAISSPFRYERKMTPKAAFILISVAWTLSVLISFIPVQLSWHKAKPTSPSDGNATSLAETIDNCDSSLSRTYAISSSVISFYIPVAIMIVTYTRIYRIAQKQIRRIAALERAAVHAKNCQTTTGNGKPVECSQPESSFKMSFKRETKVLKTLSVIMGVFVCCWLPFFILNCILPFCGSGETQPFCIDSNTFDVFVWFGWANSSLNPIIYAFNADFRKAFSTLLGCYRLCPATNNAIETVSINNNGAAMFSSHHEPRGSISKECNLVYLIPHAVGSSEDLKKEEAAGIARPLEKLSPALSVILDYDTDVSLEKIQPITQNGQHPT
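Kinetic fluorescence of a calcium dye serves as the read-out. D1-expressing Hek293 Trex cells, induced overnight at 30 C, are exposed to compound for 180 s before an EC80 dopamine addition, then read 180 s further.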
D1 agonist – human D1 receptor agonism; P21728; HEK293 T-REx D1 cells, calcium flux, agonist mode; activation, % at 2 µM; hit rate 1% among 360,000; AID 504660; in the data active means activation above about 30%; further: 0% is about no effect
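Agonism was scored from calcium flux recorded over 180 s (1 read/s) after pintool compound addition, following a 10-cycle baseline. Cells were inducible force-coupled HEK293 TREx D1, plated overnight at 30 C and loaded with no-wash calcium dye.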
D3 ag – D3 dopamine receptor (human) agonism | AID 652048 | hit rate 0.58% among 410,000 | max activation, % | P35462 | D3R DiscoveRx beta-arrestin cells, luminescence, 90 min; in the data active means max activation above about 30%; further: 0% is about no effect
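Agonist-mode cell screen: cells plated at 1500/well and incubated overnight at 37 °C, then exposed to library compounds for 90 min at 37 °C. Detection reagent was added for 30–60 min at room temperature, and luminescence was read.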
D1 potentiator – human D1 dopamine receptor positive modulation; P21728; HEK293 TREx D1 cells, calcium flux, dopamine EC20 potentiation; potentiation, % at 10 µM; hit rate 0.036% among 360,000; AID 504651; in the data active means potentiation above about 30%; further: 0% is about no effect
DRD3 antagonist – blocks the human D3 dopamine receptor. P35462. D3R cells, DiscoveRx beta-arrestin luminescence, antagonist mode; stronger effect = lower value. max response, negative = inhibition, %. hit rate 2.5% among 360,000; in the data active means max response below about -50%; inconclusive means no clear call, values can overlap the other calls; further: on the % scale 0 is the no-effect control and ±100 the full control effect
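Cells expressing the human receptor were seeded at 1500 cells/well, incubated overnight at 37 degrees C in 5% CO2, then exposed to library compounds with dopamine controls for 90 minutes at 37 degrees C before luminescent detection.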
* marks the source's active call; other numbers are inactive results; ? = inconclusive; nt = not tested or not shown; ! = not active in a repeat. An excerpt weighted towards active compounds, which were near 6% of everything screened.

SMILES	D1 antag	D1 agonist	D3 ag	D1 potentiator	DRD3 antagonist
Cc1cc(C)n(-c2ccc(Cl)c(C(=O)Nc3ccc(OC(F)(F)F)cc3)n2)n1	-36*	1	-20	-1	-19
COc1cc(/C=C(/C(=O)O)c2ccc(-c3ccccc3)cc2)cc(OC)c1OC	-42*	-3	2	-8	2
COC(=O)c1ccc2c(c1)N(CC(=O)Nc1ccc(C)cc1Cl)C(=O)c1ccccc1S2	-1	8	0	0	nt
Cc1cccc2c1-c1sc(C(=O)Nc3ccccc3C(N)=O)cc1CO2	9	0	-8	-4	nt
C#CCOCCOCCOCCNc1nc(N2CCN(C(=O)CCCCCCCCCCNC(=O)[C@H]([C@@H](C)CC)n3cc(CCCCCN)nn3)CC2)nc(N2CCN(C(=O)CCCCCCCCCCNC(=O)[C@H](CO)n3cc(CCCCCN)nn3)CC2)n1	92	50*	1	23	-20
Oc1ccc(Nc2nc(-c3ccccc3)nc3ccccc23)cc1	-19	1	-4	-4	13
O=C/C=C/c1c(-c2ccccc2)cc2oc3ccccc3cc1-2	2	3	-7	10	-66*
COCCN(C(=O)CSc1nnc(Nc2ccc(C)cc2)s1)c1c(N)n(CC(C)C)c(=O)[nH]c1=O	-6	2	-3	36*	3
COC(=O)C[C@H]1c2cc(F)cc(F)c2S(=O)(=O)N1C1CCN(Cc2ccccc2)CC1	nt	nt	-66	nt	-69*
CCOc1ccc(/C=C2\SC(=S)N(CCC(=O)N(CCO)c3ccccc3)C2=O)cc1	-31*	9	-3	-3	16
C/C(=N\NC(=O)c1cccc(S(=O)(=O)Nc2ccccc2Cl)c1)c1ccc(-n2ccnc2)cc1	12	-2	9	1	-52*
Cc1noc(/C=C/c2ccccc2F)c1S(=O)(=O)N1CCC(C(=O)N2CCOc3ccccc32)CC1	-3	1	8	0	nt
Cc1cc(C)c2sc(N(CCN(C)C)C(=O)c3ccc4ccccc4c3)nc2c1	-15	5	-13	-3	?
C=CCNC(=O)c1onc(CSc2ccc(F)cc2)c1C(=O)O	-34*	-2	-5	-4	5
Cc1cc(C)n(Cc2ccccc2Cl)n1	-47*	0	1	-3	2
CCCCCCCN1C(Nc2ccccc2)=NC[C@@H]1Cc1ccccc1	-3	22	-31	-7	-23
COc1ccc(-c2csc(Nc3ccccc3)[n+]2Cc2ccccc2)cc1	-6	5	4	-5	16
CCOC(=O)C1CCN(C(=O)CN2c3ccc(CC)cc3-c3ccccc3S2(=O)=O)CC1	-33*	6	-11	-1	nt
O=C(N/N=C/c1cc(Cl)cc([N+](=O)[O-])c1O)c1cccc(S(=O)(=O)N2CCOCC2)c1	13	2	-37	1	-93*
Cc1ccc(OCCN2CCNCC2)c([N+](=O)[O-])c1	14	5	-11	-1	-87*
CCOc1nc(NC(=O)NS(=O)(=O)c2ccccc2F)nc(-c2ccccc2)n1	-31*	1	2	1	9
COc1cccc(CNC(=O)c2cc(=O)[nH]c3ccc(S(=O)(=O)N4CCCC4)cc23)c1	-8	3	1	0	nt
CCn1ncc(/C=N/N=C2\CCC3C4CCc5cc(O)ccc5C4CCC23C)c1C (configuration not stated)	9	7	34*	-2	88
CCOc1ccccc1CNCc1c(C(=O)O)c(C)n(Cc2ccc(Cl)cc2)c1C	-67*	-1	-10	0	nt
CCc1ccc(C(=O)Nc2cccc(-c3nc4cc(C(C)C)ccc4o3)c2)cc1	-5	2	1	-5	nt
SMILES	D1 antag	D1 agonist	D3 ag	D1 potentiator	DRD3 antagonist
Cc1ccc(NC(=O)Nc2nnc(N3CCCC3)s2)cc1C	-13	3	-3	-5	nt
Cc1ccc(CSc2nnc3c(n2)OC2(Nc4ccccc4-3)C(=O)Nc3ccc(F)cc32)cc1 (configuration not stated)	6	3	-22	-1	?
Cc1ccc(CNC(=O)C2CCN(c3nn4cc(-c5ccc(F)cc5)nc4s3)CC2)cc1	6	0	2	2	nt
Cc1ccccc1-c1nc(S(=O)(=O)c2ccc(Cl)cc2)c(NCCN2CCOCC2)o1	75	-2	-24	-3	?
Cc1ccc(C2Nc3cccc4cccc(c34)N2)s1	8	3	-3	-2	-61*
CCOC(=O)NC(NC(=S)Nc1ccc(OC)cc1)C(Cl)(Cl)Cl (configuration not stated)	-34*	2	-2	-10	-6
CC(C)NC(=O)C1CCN(C2CCN(C(=O)Cc3ccc4c(c3)OCO4)CC2)CC1	-33*	0	-18	-4	-14
COc1ccccc1C1CCN(C(=O)c2ccccc2)CC1	-1	-1	1	9	0
COc1ccc(C2CC(=O)Oc3c(C(CCN4CCCCC4)c4ccc(N(C)C)cc4)c(OC)cc(OC)c32)cc1 (configuration not stated)	-25	7	-3	-8	-58*
Cc1cccc(Cn2c(=O)n(Cc3ccccc3)c(=O)c3c2c2cc(C)ccc2n3C)c1	9	3	3	-4	nt
CCOc1ccc(CNC(=O)c2ccccc2NC(=O)c2nsc3ccccc23)cc1	-5	1	-17	-1	nt
CCc1c(C)nc(SCC(=O)NNC(=O)Cc2ccc(OC)cc2)[nH]c1=O	-11	3	0	-10	13
C[C@]12CCC(=O)C=C1CC[C@@H]1[C@@H]2[C@@H](O)C[C@@]2(C)[C@H]1CC[C@]2(O)C(=O)COC(=O)CCC(=O)O	7	1	-92	1	-61*!
CCCc1cc(=O)[nH]c(SCc2nc(-c3ccc(OC)cc3)no2)n1	8	5	7	-1	nt
CC(C)OCC(O)CN1CCC(Cc2ccccc2)CC1 (configuration not stated)	-2	0	-8	2	-5
Cc1ccc(N(CC(=O)Nc2ccc(Br)cc2)S(=O)(=O)c2cccs2)cc1	-5	5	6	2	nt
CC(=O)N1CCc2cc(C(=O)CN3CCN(c4ccccn4)CC3)ccc21	-13	5	68*	-12	-4
Cc1ccc(NC(=O)CC2Oc3ccccc3NC2=O)cc1C (configuration not stated)	8	-1	-19	-6	nt
CCOc1ccc(-c2nnc3ccc(SCC(=O)Nc4nc5ccc(C)cc5s4)nn23)cc1	-43*	1	5	-15	3
COc1cccc(Cn2c(=O)n(-c3cc(C)cc(C)c3)c(=O)c3oc4ccccc4c32)c1	-11	2	5	-5	nt
CCCc1cc(C(=O)N2CCN(c3ccccc3C)CC2)cs1	-43*	2	-14	-10	6
COc1ccc(NC(=O)Cn2cc(S(=O)(=O)Cc3ccccc3)c3ccccc32)c(OC)c1	-32*	0	5	-2	38
CC1=CC(c2ccccc2)n2nc(N3C(=O)c4ccccc4C3=O)nc2N1 (configuration not stated)	-5	-2	5	2	-15
CC(C)OCC(O)CN1CCN(CCN2C(=O)c3cccc4cccc(c34)C2=O)CC1 (configuration not stated)	15	-1	-6	-4	5
